The source of these data is PubChem BioAssay (Tox21).

The structures appear in SMILES notation. “And” between values parts separate entries of the source, which are not always exact repeats. Identical values can stand only once. Inconclusive results are not listed. Some compounds were tested as several samples or in several runs, with calls that do not always agree. The source made the active and inactive calls. Calls come from the whole dose curve; as a rule, active = well fitted curve in the direction sought with a large enough effect in the repeat runs; inconclusive = weak or mixed curves; inactive = no such curve, though single readings can be large; an effect the other way counts as inactive or inconclusive.

Experiment [1] is described as follows: A CellTox Green Cytotoxicity Assay to monitor cytotoxicity in HEK293 cells - 40 hour (AID 1224871). Note: nearly all actives have a fitted effect of over 45% in size. The gist of the method: (§1)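 Real-time, in one plate: 600 HEK293 cells/well with dead-cell DNA dye, pinned compound after 5 h, 37 C incubation over 40 h; viable cells give no appreciable fluorescence.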
A short description of experiment [2]: qHTS RealTime-Glo MT Cell Viability Assay in HEK293 cells - 16 hour (AID 1224872). Note: top concentration of the series differs between compounds; nearly all actives have a fitted effect of over 50% in size. An outline of the steps:
(§2)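 Assay medium contained NanoLuc luciferase plus cell-permeant prosubstrate, added with HEK293 cells at 600 cells/well. After 5 h at 37 C/5% CO2 compounds were added; plates stayed at 37 C for 40 h with serial luminescence reads.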

Experiment [3] in a line: qHTS RealTime-Glo MT Cell Viability Assay in HepG2 cells - 8 hour (AID 1224873). Note: nearly all actives have a fitted effect of over 55% in size. An outline of the steps:
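Real-time viability: cells seeded at 600 per well together with NanoLuc and cell-permeant prosubstrate, compounds added after 5 h incubation. Luminescence tracked at 0, 8, 16, 24, 32 and 40 h of exposure.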

Experiment [4] in a line: qHTS RealTime-Glo MT Cell Viability Assay in HEK293 cells - 40 hour (AID 1224874). Note: nearly all actives have a fitted effect of over 50% in size. Particulars: RealTime-Glo luminescence; max response: stronger effect = lower value. An outline of the steps: (§3)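 Kinetic, non-lysing viability readout. Seed HEK293 (600/well) with reagent, incubate 5 h at 37 C/5% CO2, pin 23 nL compound in DMSO, incubate at 37 C, read luminescence at 0, 8, 16, 24, 32, 40 h.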

A short description of experiment [5]: A CellTox Green Cytotoxicity Assay to monitor cytotoxicity in HEK293 cells - 24 hour (AID 1224875). Note: series mostly up to about 77 µM; nearly all actives have a fitted effect of over 45% in size. The gist of the method: as §1
Experiment [6] can be described thus: A CellTox Green Cytotoxicity Assay to monitor cytotoxicity in HepG2 cells - 16 hour (AID 1224876). Note: nearly all actives have a fitted effect of over 45% in size. Note: potency is the fitted concentration of half-maximal effect. The gist of the method:
(§4)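 Cytotoxicity was tracked as dead-cell DNA fluorescence in HepG2 cells treated with test compounds at 37 C; each time-point value comes from one kinetic series spanning 0, 8, 16, 24, 32 and 40 h.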

The nature of experiment [7]: qHTS RealTime-Glo MT Cell Viability Assay in HepG2 cells - 32 hour (AID 1224877). Note: nearly all actives have a fitted effect of over 55% in size. The gist of the method: (§5)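 qHTS, HepG2, 600 cells/well, RealTime-Glo (NanoLuc + prosubstrate) added with cells; 5 h preincubation; DMSO compound addition; 37 C; luminescence at 0/8/16/24/32/40 h.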
A short description of experiment [8]: A CellTox Green Cytotoxicity Assay to monitor cytotoxicity in HepG2 cells - 24 hour (AID 1224878). Note: nearly all actives have a fitted effect of over 45% in size. The gist of the method:
as §4

Experiment [9] in a line: A CellTox Green Cytotoxicity Assay to monitor cytotoxicity in HepG2 cells - 40 hour (AID 1224879). Note: nearly all actives have a fitted effect of over 40% in size. An outline of the steps: as §4
Experiment [10] in a line: qHTS RealTime-Glo MT Cell Viability Assay in HEK293 cells - 0 hour (AID 1224880). The gist of the method: as §3
The nature of experiment [11]: A CellTox Green Cytotoxicity Assay to monitor cytotoxicity in HEK293 cells - 32 hour (AID 1224881). Note: nearly all actives have a fitted effect of over 40% in size. An outline of the steps: as §1
The nature of experiment [12]: A CellTox Green Cytotoxicity Assay to monitor cytotoxicity in HepG2 cells - 0 hour (AID 1224882). Note: nearly all actives have a fitted effect of over 35% in size. The gist of the method: as §4
Experiment [13] in a line: A CellTox Green Cytotoxicity Assay to monitor cytotoxicity in HepG2 cells - 32 hour (AID 1224883). Note: nearly all actives have a fitted effect of over 50% in size. The gist of the method:
as §4

Experiment [14] in a line: A CellTox Green Cytotoxicity Assay to monitor cytotoxicity in HEK293 cells - 8 hour (AID 1224884). Note: nearly all actives have a fitted effect of over 35% in size. An outline of the steps: as §1
Experiment [15] is described as follows: qHTS RealTime-Glo MT Cell Viability Assay in HepG2 cells - 16 hour (AID 1224885). Note: nearly all actives have a fitted effect of over 50% in size. An outline of the steps: as §5
The nature of experiment [16]: qHTS RealTime-Glo MT Cell Viability Assay in HEK293 cells - 24 hour (AID 1224886). An outline of the steps: as §2
Experiment [17] is described as follows: qHTS RealTime-Glo MT Cell Viability Assay in HEK293 cells - 8 hour (AID 1224887). An outline of the steps: as §3
Experiment [18] in a line: A CellTox Green Cytotoxicity Assay to monitor cytotoxicity in HEK293 cells - 16 hour (AID 1224888). Note: nearly all actives have a fitted effect of over 35% in size. The gist of the method:
as §1

Experiment [19] in a line: qHTS RealTime-Glo MT Cell Viability Assay in HepG2 cells - 0 hour (AID 1224889). Note: nearly all actives have a fitted effect of over 50% in size. An outline of the steps:
as §5

The nature of experiment [20]: A CellTox Green Cytotoxicity Assay to monitor cytotoxicity in HepG2 cells - 8 hour (AID 1224890). Note: nearly all actives have a fitted effect of over 45% in size. An outline of the steps:
as §4
% is set by controls: 0 for no effect and ±100 for the full control effect.

Turning to `COCN(COC)c1nc(N(COC)COC)nc(N(COC)COC)n1`, the Potency result in experiment [1], in experiment [2], in experiment [3], in experiment [5], in experiment [6] and in experiment [7] was “inactive” in each case. The Potency entry in [8], in experiment [9], in experiment [10], in experiment [11], in [12] and in experiment [13] was “inactive” throughout. For the same compound, the Potency entry in [14], in experiment [15], in experiment [16], in experiment [17], in experiment [18] and in experiment [19] was “inactive” in each case. Besides, the Potency result in experiment [20] is “inactive”. For the same compound, the max response in [4] was -2.02% (inactive) and -0.0674% (inactive).

Take `COc1ccc(N)c(OC)c1`: the Potency entry in experiment [1], in [2], in experiment [3], in experiment [5], in experiment [6] and in experiment [7] was “inactive” in each case. The Potency entry in experiment [8], in [9], in [10], in experiment [11], in experiment [12] and in experiment [13] was “inactive” in each case. For the same compound, the Potency entry in experiment [14], in [15], in [16], in experiment [17], in experiment [18] and in [19] was “inactive” in each case. The Potency result in experiment [20] was “inactive”. The max response in [4] is -8.13% (inactive) and -8.26% (inactive).

Turning to `CS(=O)(=O)c1ccc(Cl)cc1`, the Potency result in experiment [1], in experiment [2], in experiment [3], in experiment [5], in experiment [7] and in experiment [8] was “inactive” throughout. Further, the Potency result in experiment [9], in experiment [10], in experiment [11], in experiment [12], in [13] and in [14] was “inactive” throughout. Moreover, the Potency entry in [15], in [16], in experiment [17], in experiment [18], in experiment [19] and in [20] was “inactive” in each case. Further, the max response in experiment [4] is -0.177% (inactive) and 6.75% (inactive). Moreover, the Potency result in experiment [6] is “inactive and 38.9 µM (active)”.

For `Cc1cc(C)c(O)c(C)c1`, the Potency result in [1], in experiment [2], in experiment [3], in experiment [5], in experiment [6] and in experiment [7] was “inactive” in each case. The Potency entry in experiment [8], in experiment [9], in [10], in experiment [11], in experiment [12] and in experiment [13] was “inactive” throughout. For the same compound, the Potency result in experiment [14], in experiment [15], in experiment [16], in experiment [17], in experiment [18] and in [19] was “inactive” each time. In experiment [20], the Potency result is “inactive”. Besides, the max response in experiment [4] is 3.39% (inactive) and -0.795% (inactive).

With `CC(=O)CC(=O)N(C)C`, the Potency entry in experiment [1], in experiment [2], in experiment [3], in experiment [5], in experiment [6] and in experiment [7] was “inactive” each time. The Potency entry in experiment [8], in experiment [9], in experiment [10], in [11], in [12] and in experiment [13] was “inactive” in each case. Besides, the Potency entry in experiment [14], in experiment [15], in experiment [16], in experiment [17], in [18] and in [19] was “inactive” throughout. Moreover, in experiment [20], the Potency result is “inactive”. Also, the max response in experiment [4] was 0.701% (inactive) and 6.53% (inactive).

`CC(C)c1ccc(C(C)C)cc1`: the Potency result in [1], in experiment [2], in [3], in [5], in experiment [6] and in [7] was “inactive” in each case. The Potency entry in experiment [8], in [9], in [10], in experiment [11], in experiment [12] and in experiment [13] was “inactive” each time. Also, the Potency result in [14], in experiment [15], in experiment [16], in [17], in experiment [18] and in [19] was “inactive” each time. Moreover, the Potency entry in experiment [20] is “inactive”. In addition, the max response in [4] is 6.04% (inactive) and 0.0055% (inactive).

Regarding `CC(=O)OC/C=C(\C)CCC=C(C)C`, the Potency result in experiment [1], in experiment [2], in [3], in experiment [5], in experiment [6] and in [7] was “inactive” in each case. The Potency result in experiment [8], in experiment [9], in [10], in [11], in [12] and in [13] was “inactive” each time. For the same compound, the Potency entry in experiment [14], in experiment [15], in experiment [16], in experiment [17], in experiment [18] and in [19] was “inactive” each time. Also, the Potency entry in [20] is “inactive”. For the same compound, the max response in experiment [4] was -1.95% (inactive) and 0.392% (inactive).
